Data published in PubChem BioAssay.
The source made the active and inactive calls.

assay: MM1S myeloma cell viability, profiling panel, resazurin fluorescence, basal, 24 h, PK04 Diversity Set (AID 1174); details: higher = more signal, called active from +8 up or from −8 down;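 also: MM1S multiple myeloma cell line; test concentration not given here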

| SMILES | z-score |
| --- | --- |
| COCCOC(=O)N1C(=O)[C@@]2(c3cc(C#Cc4ccc(OC)cc4)ccc31)[C@H](c1ccc(OCCO)cc1)N1[C@H](c3ccccc3)[C@H](c3ccccc3)OC(=O)[C@H]1[C@@H]2C(=O)NC[C@H](O)c1ccccc1 | -0.486 (inactive) |
| CC1CC/C=C\[C@H]2OC34C=CCN(Cc5ccccc5)C(=O)[C@H]3N(CCCCCCO)C(=O)[C@@H]4C2C(=O)O1 (stereo partly specified) | 0.507 (inactive) |
| [N-]=[N+]=Nc1ccccc1[C@@H]1OC(c2ccc(OCCCO)cc2)=N[C@]1(CCS(=O)(=O)c1ccccc1)C(=O)NCC(O)CO (stereo partly specified) | 0.321 (inactive) |
| COC(=O)[C@@]1(Cc2ccccc2)[C@H]2c3cc(C(=O)N(C)C)n(CCSC(=N)N)c3C[C@H]2CN1C(=O)c1ccccc1 | -0.399 (inactive) |
| CC(C)[Si](C#CCCc1ccccc1)(O[C@H](c1ccccc1)c1cn(Cc2ccccc2)nn1)C(C)C | -0.016 (inactive) |
| O=C(NCc1ccc(F)cc1)[C@H]1C[C@H]2C(=O)N3CCC[C@H]3C(=O)N2[C@H]1c1ccc(O)cc1 | 0.698 (inactive) |
| COC(=O)[C@]1(Cc2ccccc2)N=C(c2ccc(OCCCO)cc2)O[C@@H]1c1ccccc1CN=[N+]=[N-] | -8.88 (active) |
| CC(C)C[C@@H]1NC(=O)[C@@H]2C[C@H](C(=O)NCCCCCCNC(=O)CS)[C@H](c3cccc(OCCO)c3)N2C1=O | -1.1 (inactive) |
| O=C1O[C@@H](c2ccccc2)[C@@H](c2ccccc2)N2[C@@H](c3ccc(OCCO)cc3)[C@]3(C(=O)Nc4ccc(C#CCCO)cc43)[C@@H](C(=O)O)[C@H]12 | 0.314 (inactive) |
| CCCC[C@H]1C[C@@H]1[C@@H]1N(C(C)=O)[C@H](c2cccc(OC)c2)CC12CC2 | 1.05 (inactive) |
| C=C(COC)/C(=C/C[C@@H](OC(C)=O)c1ccccc1OCCO)c1cnc2ccccc2c1 | -0.975 (inactive) |
| CN(C)CCCNC(=O)[C@@]1(C)c2ccccc2C(=O)N(Cc2ccc(OC(F)(F)F)cc2)[C@H]1c1ccc(CO)cc1 | -1.18 (inactive) |
| C=CC[C@]1(C(=O)NCC(O)CO)COC(c2ccc(OCCCO)cc2)=N1 (stereo partly specified) | -0.772 (inactive) |
| C=CCC(OC(C)=O)[C@@H]1[C@@H](N(Cc2cccc3ccccc23)C(=O)c2ccc(-c3ccccc3)cc2)c2cc(OCCCO)ccc2N1C(=O)Cc1ccc2ccccc2c1 (stereo partly specified) | 0.331 (inactive) |
| CCCCCC1=C2CNC(CC(C)C)(C(=O)OC)C=C2C(C)C1=O (stereo unspecified) | -1.2 (inactive) |
| CN1C(=O)[C@@H]2[C@@H](CC(COc3ccccc3)=C3[C@@H](CCc4ccccc4)OB(O)C[C@@H]32)C1=O | -0.675 (inactive) |
| COC(=O)[C@@]1(Cc2ccc(OC)cc2)[C@H]2c3cc(C(=O)N4CCCC4)n(Cc4ccc(C(F)(F)F)nc4)c3C[C@H]2CN1C(=O)c1ccccc1 | -1.07 (inactive) |
| C=CCC(OC(C)=O)[C@@H]1[C@@H](N(Cc2cc3ccccc3o2)C(=O)Cc2ccc(OC)cc2)c2cc(OCCCO)ccc2N1C(=O)c1ccc2ccccc2n1 (stereo partly specified) | 0.472 (inactive) |
| [N-]=[N+]=Nc1ccccc1[C@@H]1OC(c2ccc(OCCCO)cc2)=N[C@]1(Cc1ccccc1)C(=O)NCCN1CCOCC1 | -1.37 (inactive) |
| COc1ccc(C(=O)Nc2cccc(CN3C(=O)[C@]4(O[C@H](CC(=O)N5Cc6ccccc6C[C@H]5CO)[C@@H]([Si](C)(C)c5ccc(OC)cc5)[C@@H]4C)c4ccccc43)c2)cc1 | -1.38 (inactive) |
| C=CCN1C(=O)[C@@]2(O[C@@H](CCn3cc([C@H](O)c4ccccc4)nn3)[C@H]([Si](C)(C)c3ccc(OC)cc3)[C@H]2C)c2cc(N3C(=O)c4cccc5cccc3c45)ccc21 | -2.17 (inactive) |
| CC(C)(C)N1CC=CC23O[C@@H]4/C=C\CCCOC(=O)C4[C@H]2C(=O)N(CCCCCO)[C@@H]3C1=O (stereo partly specified) | 0.0676 (inactive) |
| CN(C)CCCC[C@@H]1NC(=O)[C@@H]2C[C@H](C(=O)NCCCCCCNC(=O)CS)[C@H](c3ccc(O)cc3)N2C1=O | -0.353 (inactive) |
| CC1CC/C=C\[C@H]2OC34C=CCN(CCN5CCOCC5)C(=O)[C@H]3N(CCCO)C(=O)[C@@H]4C2C(=O)O1 (stereo partly specified) | -0.431 (inactive) |
| COc1ccccc1CN1C(=O)c2ccccc2[C@](Cc2ccccc2I)(C(=O)NCC(C)C)[C@@H]1c1ccc(CO)cc1 | 0.916 (inactive) |
| COCC(=C=CC[C@H](O)c1ccccc1OCCO)C[C@H](O)COCc1ccccc1 | 0.442 (inactive) |
